This is part of a sample that, as a whole, favours compounds with a hit. Of some 83,000 tested, about 20% had one in any assay.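 Method: cells in 96-well plates; compound added at one concentration; 48 h incubation; percent growth measured; values under 10 scored active.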 A number with no mark means an inactive call. Calls of active or inactive are those of the source.

Among the test systems are T-47D breast; BT-549 breast; MDA-MB-435 melanoma; SW-620 colon; MCF7 breast; HCT-116 colon; HCC-2998 colon; KM12 colon.
Holding throughout (assay): NCI-60 one-dose screen, 48 h (100 = growth as untreated, 0 = no growth, -100 = all killed)
Common to all, as to settings: 10 µM unless noted

Regarding `O=c1[nH]c(NCc2ccccc2)nc2nc(Nc3ccc(NC(=S)Nc4ccccc4)cc3)nc(-c3ccc(O)cc3O)c12`, the growth in the assay on T-47D breast is 84%; in the assay with BT-549 breast, 155%; in the assay on MDA-MB-435 melanoma, 105%; with SW-620 colon, 95.6%; with MCF7 breast, 96.7%; with HCT-116 colon, 99.2%. Further, the growth was 113% in the assay with HCC-2998 colon and 96.3% in the assay on KM12 colon.

As for `Cc1ccc(-c2nc(C(Cl)Cl)n3nc(-c4ccccc4)cc3n2)cc1`, the growth in the assay with T-47D breast is -6.55% (active); in the assay with BT-549 breast, 70.8%; in the assay on MDA-MB-435 melanoma, 15.4%; in the assay on SW-620 colon, -22.4% (active); with MCF7 breast, 18.9%; in the assay on HCT-116 colon it was 9.65% (active). Further, the values for the growth in the assay on HCC-2998 colon and in the assay with KM12 colon were 23.3% and 0.685% (active), respectively.

On to `CCCCCCCCCCCCNC(=O)[C@H]1CSC(c2cc(Br)cs2)N1` (some centres not stated), for which the growth with T-47D breast is 39.4%; with BT-549 breast, -58.4% (active); in the assay on MDA-MB-435 melanoma it was -90.3% (active); with SW-620 colon it was -34.2% (active); in the assay with MCF7 breast, 49%; in the assay on HCT-116 colon, -82% (active). Besides, the growth with HCC-2998 colon is 54.3%; in the assay with KM12 colon, -55.3% (active).

Consider `COc1ccc(-c2c(N)n[nH]c2-c2cc(OC)c(OC)c(OC)c2)cc1`, for which the growth in the assay on T-47D breast is 75.1%; in the assay with BT-549 breast it was 50.9%; with MDA-MB-435 melanoma it was -40.7% (active); in the assay on SW-620 colon it was 21%; in the assay on MCF7 breast, 23%; with HCT-116 colon, 9.76% (active). For the same molecule, the growth with HCC-2998 colon was -2.65% (active); with KM12 colon, 14%.

`COc1ccc(C2C(C#N)=C(N)Oc3c2ccc2ccccc32)cc1` (configuration not stated): the growth in the assay on T-47D breast is 31%; with BT-549 breast it was 61%; in the assay on MDA-MB-435 melanoma, -49.8% (active); with SW-620 colon it was 19%; with MCF7 breast, 13.2%; in the assay with HCT-116 colon, 23.5%. Moreover, the values for the growth in the assay with HCC-2998 colon and in the assay on KM12 colon were 74.4% and 29%, respectively.

Take `Nc1cccc(-c2nc3sccn3c2-c2ccnc(NCCNS(=O)(=O)c3ccc(C(F)(F)F)cc3)n2)c1`: the growth with T-47D breast was 46.2%; with BT-549 breast it was 52.7%; in the assay with MDA-MB-435 melanoma, 27%; in the assay with SW-620 colon, 100%; in the assay on MCF7 breast it was 32.8%; in the assay on HCT-116 colon, 55.1%. The growth in the assay with HCC-2998 colon is 121%; in the assay with KM12 colon, 61.5%.

`CC(=O)c1cc2c(N)c(C(=O)Nc3cccc4c3OCCO4)sc2nc1C`: the growth is 56% with T-47D breast; 103% in the assay with BT-549 breast; 24.1% with MDA-MB-435 melanoma; 95.1% in the assay on SW-620 colon; 94.9% in the assay with MCF7 breast; 96.4% in the assay on HCT-116 colon. In addition, the growth was 95% in the assay on HCC-2998 colon and 98.7% with KM12 colon.

Regarding `O=C(Nc1ccncc1)C(=O)c1cn(S(=O)(=O)c2ccc(Cl)cc2)c2ccccc12`, the growth was 41.2% in the assay on T-47D breast; 39.2% in the assay on BT-549 breast; 0.272% (active) in the assay with MDA-MB-435 melanoma; 10.4% in the assay on SW-620 colon; 16.8% in the assay on MCF7 breast; 15.3% with HCT-116 colon. For the same molecule, the growth with HCC-2998 colon is 54.7%; in the assay with KM12 colon, 19.8%.

Turning to `Cc1csc(NC(c2ccc(Br)cc2)c2c(C)nc3ccccn23)n1` (configuration not stated), the growth in the assay on T-47D breast was 75.6%; with BT-549 breast, 90.7%; in the assay with MDA-MB-435 melanoma, 97.7%; in the assay with SW-620 colon, 88.1%; in the assay with MCF7 breast, 83.3%; with HCT-116 colon it was 59.8%. For the same molecule, the growth with HCC-2998 colon was 117%; in the assay on KM12 colon, 97.7%.

`COc1ccc(Nc2[nH]n3c(=O)cc(C)nc3c2C(N)=O)c(OC)c1`: the growth was 79.8% in the assay on T-47D breast; 95.3% with BT-549 breast; 114% with MDA-MB-435 melanoma; 93.3% in the assay with SW-620 colon; 92.7% in the assay on MCF7 breast; 97.8% with HCT-116 colon. In addition, the growth was 108% in the assay with HCC-2998 colon and 101% in the assay on KM12 colon.

In the case of `COc1ccc(CN2CCc3c(Sc4ccccc4)nc(N)nc3C2=O)c(OC)c1`, the growth was 33.9% in the assay with T-47D breast; 23.4% in the assay with BT-549 breast; 60.6% with MDA-MB-435 melanoma; 81.2% in the assay on SW-620 colon; 43.7% with MCF7 breast; 42.7% with HCT-116 colon. Further, the growth in the assay with HCC-2998 colon is 86.2%; in the assay with KM12 colon, 84.9%.

On to `COc1ccc2c(c1)NC1=C(C(=O)OC1)C2c1cc(OC)c2c(c1)OCO2` (configuration not stated), for which the growth in the assay on T-47D breast is 53.8%; with BT-549 breast it was 32.4%; with MDA-MB-435 melanoma it was -14.7% (active); in the assay with SW-620 colon, 21.2%; in the assay on MCF7 breast, 17.9%; with HCT-116 colon, 6.69% (active). In addition, the results for the growth in the assay on HCC-2998 colon and with KM12 colon were 11.3% and 2.35% (active), respectively.

With `O=C(CN1CCN(c2cc3c(cc2F)c(=O)c(C(=O)N/N=C/c2ccccc2O)cn3C2CC2)CC1)N/N=C\c1ccccc1O`, the growth was 17.9% in the assay on T-47D breast; 45.5% in the assay on BT-549 breast; 17.6% with MDA-MB-435 melanoma; 36.6% in the assay on SW-620 colon; 10% with MCF7 breast; 15.6% in the assay with HCT-116 colon. The growth was 39.5% in the assay with HCC-2998 colon and 18.3% in the assay with KM12 colon.

`C=C1C(=O)O[C@H]2[C@H]1CC/C(Cn1cc(CNC(=O)c3cc4ccccc4[nH]3)nn1)=C\CC[C@@]1(C)O[C@@H]21`: the growth was 48.7% in the assay on T-47D breast; 87.9% in the assay with BT-549 breast; 26.5% in the assay with MDA-MB-435 melanoma; -32.5% (active) in the assay with SW-620 colon; 9.93% (active) in the assay on MCF7 breast; 4.22% (active) in the assay with HCT-116 colon. Moreover, the growth in the assay on HCC-2998 colon is 96%; in the assay on KM12 colon, 68.9%.

The values above are taken from PubChem BioAssay (NCI).
